What was measured:
Experiment in all cases: log2 ratio of Biotin-Ahx-Ub-VS probe labelling (fragment/DMSO); higher = less target engagement (more negative = stronger competition), active = hit call of the paper (q ≤ 0.05, log2 ratio ≤ -1)
Conditions in all cases: compound concentration: 200 uM; treatment time: 3 h
USP9X = USP9X (UniProt Q93008)
Summary of the method: (§1)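 Labelled DUBs from HEK293T lysate were NeutrAvidin-enriched, digested with LysC and trypsin, and run by diaPASEF LC-MS/MS. Before that, each 495 µg sample in Tris/CHAPS/IGEPAL buffer with protease inhibitors was treated in triplicate with fragment at 200 µM or vehicle for 3 h, then with Biotin-Ahx-Ub-VS at 0.5 µM final for 1 h. Values are average log2 ratios of fragment over vehicle by unpaired t-test, based on global-median-normalised Spectronaut label-free quantities from proteins with ≥2 unique peptides.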

UniProt O00487 = molecular target: UniProt O00487
Summary of the method: as §1

UniProt O00507 = molecular target: UniProt O00507
Summary of the method: as §1

UniProt P51784 = molecular target: UniProt P51784
Summary of the method: as §1

UniProt Q5T2D3 = molecular target: T1, UniProt Q5T2D3
T1 sequence (whole entry): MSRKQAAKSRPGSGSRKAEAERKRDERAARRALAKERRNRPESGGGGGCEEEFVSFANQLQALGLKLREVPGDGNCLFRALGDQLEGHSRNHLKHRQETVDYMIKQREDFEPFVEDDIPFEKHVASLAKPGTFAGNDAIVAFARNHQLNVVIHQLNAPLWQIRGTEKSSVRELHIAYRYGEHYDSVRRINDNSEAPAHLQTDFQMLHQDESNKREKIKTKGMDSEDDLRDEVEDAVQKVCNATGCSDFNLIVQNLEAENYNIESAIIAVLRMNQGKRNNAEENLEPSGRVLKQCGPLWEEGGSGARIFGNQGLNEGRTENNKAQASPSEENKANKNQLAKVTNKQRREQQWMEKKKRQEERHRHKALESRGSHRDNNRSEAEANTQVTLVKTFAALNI
Summary of the method: as §1

UniProt Q8TE49 = molecular target: T2, UniProt Q8TE49
T2 sequence (whole entry): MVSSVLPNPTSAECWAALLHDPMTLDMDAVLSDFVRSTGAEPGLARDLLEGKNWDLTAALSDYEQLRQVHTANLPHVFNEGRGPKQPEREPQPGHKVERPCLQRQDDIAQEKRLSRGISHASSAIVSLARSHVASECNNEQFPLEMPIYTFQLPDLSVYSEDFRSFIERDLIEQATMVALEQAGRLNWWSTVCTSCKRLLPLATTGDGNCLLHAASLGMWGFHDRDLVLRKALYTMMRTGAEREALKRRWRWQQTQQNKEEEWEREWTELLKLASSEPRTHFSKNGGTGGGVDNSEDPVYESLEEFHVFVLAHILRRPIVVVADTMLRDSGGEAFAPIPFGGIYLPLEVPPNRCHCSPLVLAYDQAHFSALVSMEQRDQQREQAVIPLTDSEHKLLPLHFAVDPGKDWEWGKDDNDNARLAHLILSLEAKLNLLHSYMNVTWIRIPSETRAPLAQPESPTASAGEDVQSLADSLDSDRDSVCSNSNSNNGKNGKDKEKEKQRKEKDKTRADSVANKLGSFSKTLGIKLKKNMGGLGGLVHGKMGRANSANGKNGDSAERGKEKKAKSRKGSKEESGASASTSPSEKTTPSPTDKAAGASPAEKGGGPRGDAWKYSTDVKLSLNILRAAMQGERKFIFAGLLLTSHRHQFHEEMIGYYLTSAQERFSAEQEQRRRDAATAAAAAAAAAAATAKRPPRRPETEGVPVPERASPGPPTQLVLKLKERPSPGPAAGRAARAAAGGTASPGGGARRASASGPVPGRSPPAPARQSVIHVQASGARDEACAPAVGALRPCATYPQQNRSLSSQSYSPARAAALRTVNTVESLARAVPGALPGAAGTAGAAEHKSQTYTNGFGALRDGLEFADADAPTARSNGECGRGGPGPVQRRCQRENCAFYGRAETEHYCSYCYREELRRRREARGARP
Summary of the method: as §1

UniProt Q9P2H5 = molecular target: T3, UniProt Q9P2H5
T3 sequence (whole entry): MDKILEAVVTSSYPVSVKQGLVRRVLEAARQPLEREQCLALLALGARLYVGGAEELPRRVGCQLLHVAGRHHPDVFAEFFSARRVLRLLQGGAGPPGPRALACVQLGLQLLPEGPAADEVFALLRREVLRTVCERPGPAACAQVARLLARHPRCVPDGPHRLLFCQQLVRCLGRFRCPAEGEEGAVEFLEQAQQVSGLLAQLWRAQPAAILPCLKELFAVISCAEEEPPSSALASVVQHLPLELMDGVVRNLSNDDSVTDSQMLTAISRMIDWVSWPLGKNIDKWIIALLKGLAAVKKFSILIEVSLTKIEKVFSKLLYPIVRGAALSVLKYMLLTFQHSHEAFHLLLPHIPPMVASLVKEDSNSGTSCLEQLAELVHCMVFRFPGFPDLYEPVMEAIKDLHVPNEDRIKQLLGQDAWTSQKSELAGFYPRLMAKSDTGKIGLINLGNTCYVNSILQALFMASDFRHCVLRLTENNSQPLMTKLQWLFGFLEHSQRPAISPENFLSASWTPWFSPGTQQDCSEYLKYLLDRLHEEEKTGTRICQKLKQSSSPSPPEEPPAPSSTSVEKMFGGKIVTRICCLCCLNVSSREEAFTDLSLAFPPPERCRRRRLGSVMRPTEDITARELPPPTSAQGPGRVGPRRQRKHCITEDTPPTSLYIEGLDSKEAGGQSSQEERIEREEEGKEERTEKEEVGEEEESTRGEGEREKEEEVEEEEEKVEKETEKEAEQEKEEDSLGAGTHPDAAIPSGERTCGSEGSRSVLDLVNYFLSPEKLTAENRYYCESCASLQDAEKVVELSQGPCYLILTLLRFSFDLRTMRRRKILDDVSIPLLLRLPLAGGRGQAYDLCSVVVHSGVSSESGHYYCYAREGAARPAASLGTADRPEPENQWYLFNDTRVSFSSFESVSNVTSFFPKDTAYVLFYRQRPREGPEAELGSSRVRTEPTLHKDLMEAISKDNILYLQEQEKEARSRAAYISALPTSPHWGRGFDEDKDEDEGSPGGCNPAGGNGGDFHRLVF
Summary of the method: as §1

UniProt Q9UGI0 = molecular target: T4, UniProt Q9UGI0
T4 sequence (whole entry): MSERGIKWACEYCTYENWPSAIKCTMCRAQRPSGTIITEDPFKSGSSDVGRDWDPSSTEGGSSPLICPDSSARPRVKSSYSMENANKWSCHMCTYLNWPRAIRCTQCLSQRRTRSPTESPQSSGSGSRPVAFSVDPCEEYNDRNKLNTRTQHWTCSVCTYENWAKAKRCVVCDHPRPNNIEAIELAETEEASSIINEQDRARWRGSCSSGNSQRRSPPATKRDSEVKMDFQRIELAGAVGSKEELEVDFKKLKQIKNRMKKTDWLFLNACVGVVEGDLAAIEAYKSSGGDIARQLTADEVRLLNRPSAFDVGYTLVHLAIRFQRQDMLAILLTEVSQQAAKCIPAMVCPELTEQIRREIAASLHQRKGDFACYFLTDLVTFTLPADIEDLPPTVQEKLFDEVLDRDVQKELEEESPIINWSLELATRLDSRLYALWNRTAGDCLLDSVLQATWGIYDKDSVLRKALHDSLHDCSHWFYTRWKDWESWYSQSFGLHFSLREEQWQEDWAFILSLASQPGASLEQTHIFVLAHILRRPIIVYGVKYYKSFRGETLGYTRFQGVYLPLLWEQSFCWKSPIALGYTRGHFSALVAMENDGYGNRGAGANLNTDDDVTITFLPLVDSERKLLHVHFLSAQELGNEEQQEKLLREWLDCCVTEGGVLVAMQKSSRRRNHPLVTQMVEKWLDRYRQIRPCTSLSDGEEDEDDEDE
Summary of the method: as §1

YOD1 = molecular target: T5, YOD1 (UniProt Q5VVQ6)
T5 sequence (whole entry): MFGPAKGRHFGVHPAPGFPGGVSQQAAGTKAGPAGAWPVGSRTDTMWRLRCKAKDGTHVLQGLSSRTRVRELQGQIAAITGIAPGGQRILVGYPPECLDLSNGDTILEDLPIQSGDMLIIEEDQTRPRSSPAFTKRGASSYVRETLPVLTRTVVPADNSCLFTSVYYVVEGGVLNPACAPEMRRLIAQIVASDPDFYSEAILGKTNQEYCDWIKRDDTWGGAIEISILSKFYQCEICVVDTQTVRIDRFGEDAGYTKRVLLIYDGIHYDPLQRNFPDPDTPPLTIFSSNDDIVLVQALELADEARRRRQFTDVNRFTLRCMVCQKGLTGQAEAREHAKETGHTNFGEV
Summary of the method: as §1

Measured: log2 ratio of Biotin-Ahx-Ub-VS probe labelling

Chain of UniProt O00487 (O00487 whole entry): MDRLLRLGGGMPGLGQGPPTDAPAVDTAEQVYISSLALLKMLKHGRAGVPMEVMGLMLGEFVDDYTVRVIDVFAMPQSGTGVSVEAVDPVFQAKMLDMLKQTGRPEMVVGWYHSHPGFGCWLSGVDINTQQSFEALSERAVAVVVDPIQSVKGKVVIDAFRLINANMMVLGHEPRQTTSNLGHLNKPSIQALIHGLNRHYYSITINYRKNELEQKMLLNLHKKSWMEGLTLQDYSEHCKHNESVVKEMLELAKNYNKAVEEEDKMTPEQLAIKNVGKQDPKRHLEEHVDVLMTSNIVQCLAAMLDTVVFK
Chain of UniProt P51784 (P51784 whole entry): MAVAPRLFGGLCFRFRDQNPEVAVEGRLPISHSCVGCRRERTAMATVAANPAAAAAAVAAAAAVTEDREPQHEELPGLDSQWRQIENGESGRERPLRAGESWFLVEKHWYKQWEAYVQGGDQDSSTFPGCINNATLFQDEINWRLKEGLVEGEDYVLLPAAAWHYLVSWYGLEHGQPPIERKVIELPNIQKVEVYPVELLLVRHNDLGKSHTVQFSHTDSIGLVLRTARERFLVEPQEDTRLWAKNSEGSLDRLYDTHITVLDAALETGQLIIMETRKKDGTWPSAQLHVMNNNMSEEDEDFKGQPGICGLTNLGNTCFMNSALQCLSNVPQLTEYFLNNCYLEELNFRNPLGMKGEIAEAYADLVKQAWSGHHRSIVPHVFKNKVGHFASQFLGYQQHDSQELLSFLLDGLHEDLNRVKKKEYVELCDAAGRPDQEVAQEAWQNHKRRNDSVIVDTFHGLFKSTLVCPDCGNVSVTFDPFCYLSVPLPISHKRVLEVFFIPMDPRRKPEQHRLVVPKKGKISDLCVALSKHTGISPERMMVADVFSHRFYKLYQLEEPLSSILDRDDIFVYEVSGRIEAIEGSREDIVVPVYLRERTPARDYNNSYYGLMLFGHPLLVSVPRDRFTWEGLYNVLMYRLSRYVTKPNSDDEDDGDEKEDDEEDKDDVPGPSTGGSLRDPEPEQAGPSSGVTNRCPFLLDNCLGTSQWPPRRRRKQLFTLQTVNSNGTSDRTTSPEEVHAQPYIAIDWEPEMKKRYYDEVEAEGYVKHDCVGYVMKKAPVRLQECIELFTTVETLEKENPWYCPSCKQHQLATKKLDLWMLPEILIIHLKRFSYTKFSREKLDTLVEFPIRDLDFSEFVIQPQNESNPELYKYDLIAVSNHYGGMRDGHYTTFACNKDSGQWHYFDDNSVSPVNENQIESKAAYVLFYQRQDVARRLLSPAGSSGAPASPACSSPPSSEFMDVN
Chain of USP9X (Q93008 whole entry, the tested form may be a part): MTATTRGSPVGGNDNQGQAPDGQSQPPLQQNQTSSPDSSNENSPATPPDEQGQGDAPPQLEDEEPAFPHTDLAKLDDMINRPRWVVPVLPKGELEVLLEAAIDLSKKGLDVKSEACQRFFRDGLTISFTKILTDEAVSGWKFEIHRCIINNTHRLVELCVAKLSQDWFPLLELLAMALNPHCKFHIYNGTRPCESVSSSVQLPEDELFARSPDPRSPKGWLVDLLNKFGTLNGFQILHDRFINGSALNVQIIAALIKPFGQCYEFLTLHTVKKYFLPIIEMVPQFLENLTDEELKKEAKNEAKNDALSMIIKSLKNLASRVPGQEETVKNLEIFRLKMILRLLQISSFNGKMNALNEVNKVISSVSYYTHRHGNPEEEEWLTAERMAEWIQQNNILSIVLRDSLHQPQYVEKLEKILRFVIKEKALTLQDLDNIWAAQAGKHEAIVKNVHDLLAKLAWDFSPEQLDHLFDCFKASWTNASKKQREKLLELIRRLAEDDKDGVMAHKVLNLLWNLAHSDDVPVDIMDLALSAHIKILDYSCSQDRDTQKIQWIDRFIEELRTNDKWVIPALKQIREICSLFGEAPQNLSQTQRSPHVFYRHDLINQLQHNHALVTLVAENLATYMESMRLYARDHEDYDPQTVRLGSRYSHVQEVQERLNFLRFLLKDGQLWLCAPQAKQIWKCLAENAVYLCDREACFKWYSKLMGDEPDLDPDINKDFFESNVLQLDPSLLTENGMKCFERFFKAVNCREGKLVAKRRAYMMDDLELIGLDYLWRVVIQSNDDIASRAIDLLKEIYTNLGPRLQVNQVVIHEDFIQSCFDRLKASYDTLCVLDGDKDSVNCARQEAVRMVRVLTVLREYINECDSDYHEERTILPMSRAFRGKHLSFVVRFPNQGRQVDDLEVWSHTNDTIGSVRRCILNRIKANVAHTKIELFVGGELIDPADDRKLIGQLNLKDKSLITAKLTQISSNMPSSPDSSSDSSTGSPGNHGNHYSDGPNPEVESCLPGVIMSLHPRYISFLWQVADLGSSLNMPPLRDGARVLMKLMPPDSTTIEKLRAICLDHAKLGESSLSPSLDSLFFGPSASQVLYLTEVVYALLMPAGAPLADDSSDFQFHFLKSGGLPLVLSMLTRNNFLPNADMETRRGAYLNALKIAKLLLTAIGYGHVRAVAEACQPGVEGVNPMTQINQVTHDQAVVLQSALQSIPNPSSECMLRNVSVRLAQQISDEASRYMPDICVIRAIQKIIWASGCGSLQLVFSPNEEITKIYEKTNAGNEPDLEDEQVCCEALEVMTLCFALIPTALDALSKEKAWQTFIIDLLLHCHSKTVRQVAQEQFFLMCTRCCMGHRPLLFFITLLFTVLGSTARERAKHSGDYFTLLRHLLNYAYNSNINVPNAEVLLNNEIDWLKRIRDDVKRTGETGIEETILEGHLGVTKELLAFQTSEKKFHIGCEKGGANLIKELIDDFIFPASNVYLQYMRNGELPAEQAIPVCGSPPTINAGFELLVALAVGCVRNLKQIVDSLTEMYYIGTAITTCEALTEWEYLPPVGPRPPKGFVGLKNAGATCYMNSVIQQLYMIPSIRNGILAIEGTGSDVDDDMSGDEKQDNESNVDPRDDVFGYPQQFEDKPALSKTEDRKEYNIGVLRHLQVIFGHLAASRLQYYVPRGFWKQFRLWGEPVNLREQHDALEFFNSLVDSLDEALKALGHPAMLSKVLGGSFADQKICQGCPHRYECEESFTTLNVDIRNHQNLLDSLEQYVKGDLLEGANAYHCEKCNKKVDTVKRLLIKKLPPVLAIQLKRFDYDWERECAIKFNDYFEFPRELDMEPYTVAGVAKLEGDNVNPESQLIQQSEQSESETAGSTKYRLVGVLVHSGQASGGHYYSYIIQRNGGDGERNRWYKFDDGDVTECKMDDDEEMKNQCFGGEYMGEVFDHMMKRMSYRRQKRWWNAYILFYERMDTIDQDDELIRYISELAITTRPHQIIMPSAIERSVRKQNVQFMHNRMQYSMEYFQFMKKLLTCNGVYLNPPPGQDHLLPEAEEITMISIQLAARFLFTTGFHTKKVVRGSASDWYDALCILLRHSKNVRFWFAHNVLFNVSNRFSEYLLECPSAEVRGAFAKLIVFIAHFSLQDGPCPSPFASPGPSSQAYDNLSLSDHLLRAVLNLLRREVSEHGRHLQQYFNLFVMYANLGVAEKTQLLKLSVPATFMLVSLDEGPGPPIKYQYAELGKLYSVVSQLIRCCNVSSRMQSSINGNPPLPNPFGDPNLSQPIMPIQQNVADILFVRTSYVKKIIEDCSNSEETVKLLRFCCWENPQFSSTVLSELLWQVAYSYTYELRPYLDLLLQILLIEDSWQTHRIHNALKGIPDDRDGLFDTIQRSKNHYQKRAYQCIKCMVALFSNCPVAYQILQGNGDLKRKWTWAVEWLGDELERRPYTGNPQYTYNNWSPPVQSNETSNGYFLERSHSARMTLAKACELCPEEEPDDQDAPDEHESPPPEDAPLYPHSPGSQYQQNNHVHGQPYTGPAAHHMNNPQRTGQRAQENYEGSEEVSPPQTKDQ

Cc1cccc(NC(=O)CCl)c1C
inactive: USP9X -0.185 | UniProt O00487 -0.182 | UniProt O00507 -0.281 | UniProt P51784 -0.431 | UniProt Q5T2D3 -0.156 | UniProt Q8TE49 -0.703 | UniProt Q9P2H5 -0.325 | UniProt Q9UGI0 -0.414 | YOD1 -0.291

From the supplement of paper PMC11732987, “Enantioselective OTUD7B fragment discovery through chemoproteomics screening and high-throughput optimisation” (Communications Chemistry, 2025)
